A word on the AC50: it is the concentration at which the activity in the assay is half-maximal.

Results filed as inconclusive are left out. Active and inactive are the calls of the source. The calls were made as follows, unless noted: active = hit-call score of the fitted dose curve at least 0.9, where 1 is the maximum; inactive = score below 0.9.

Read-out in assay [1]: solute carrier (SLC22A1), SLC22A1 (gene 6580)
The experiment in a line: LTEA_HepaRG_SLC22A1: Life Technologies and Expression Analysis (LTEA) Assay for solute carrier (SLC22A1) using HepaRG (AID 2283524). As to conditions: mRNA level, 48 h; actives raise or lower the signal. In outline:
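Transcript level of SLC22A1 quantified by qRT-PCR (normalized to three housekeeping genes) after 48 h chemical exposure of HepaRG cells, eight concentrations up to 100 µM, half-log steps, 0.5% DMSO vehicle. Gain or loss relative to DMSO fitted bidirectionally.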

Read-out in assay [2]: Pyruvate Dehydrogenase Kinase 4 (PDK4), PDK4 (gene 5166)
The experiment in a line: LTEA_HepaRG_PDK4: Life Technologies and Expression Analysis (LTEA) Assay for Pyruvate Dehydrogenase Kinase 4 (PDK4) using HepaRG (AID 2283525). The conditions noted are these: mRNA level, 48 h; actives raise or lower the signal. A digest of the protocol: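 Readout is qRT-PCR of PDK4 transcript, normalized to three housekeeping genes, with bidirectional fitting against 0.5% DMSO vehicle. Differentiated HepaRG cells were treated 48 h in serum-free induction medium, duplicate wells, eight-point half-log series topping at 100 uM.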

Read-out in assay [3]: NAD(P)H dehydrogenase [quinone] 1 (NQO1), NQO1 (gene 1728)
Description: LTEA_HepaRG_NQO1: Life Technologies and Expression Analysis (LTEA) Assay for NAD(P)H dehydrogenase [quinone] 1 (NQO1) using HepaRG (AID 2283526). The conditions noted are these: mRNA level, 48 h; actives raise or lower the signal. In outline:
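In this assay, gene expression is read by qRT-PCR after 48 h exposure of HepaRG cells to eight concentrations (max 100 uM, half-log) in 0.5% DMSO. Each chemical runs in duplicate, and activity is scored relative to vehicle.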

Read-out in assay [4]: Nuclear factor erythroid 2-related factor 2 (Homo sapiens) (UniProt Q16236)
The experiment in a line: LTEA_HepaRG_NFE2L2: Life Technologies and Expression Analysis (LTEA) Assay for Nuclear factor erythroid 2-related factor 2 (NFE2L2) Transcription Factor using HepaRG (AID 2283527).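 Also: TaqMan qRT-PCR transcript level normalised to ACTB GAPDH and POLR2A housekeeping genes.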 As to conditions: mRNA level, 48 h; actives raise or lower the signal. A digest of the protocol:
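NFE2L2 transcript level was read by qRT-PCR (housekeeping ACTB/GAPDH/POLR2A normalisation) after 48 h chemical treatment of HepaRG in serum-free induction medium. Duplicate 8-point half-log curves, top 100 uM, 0.5% DMSO vehicle; up- or down-regulation fitted against vehicle.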

Read-out in assay [5]: Signal transducer and activator of transcription 3 (Homo sapiens) (UniProt P40763)
Description: LTEA_HepaRG_STAT3: Life Technologies and Expression Analysis (LTEA) Assay for Signal transducer and activator of transcription (STAT3) using HepaRG (AID 2283529). As to conditions: mRNA level, 48 h; actives raise or lower the signal. A digest of the protocol:
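STAT3 transcript quantified by qRT-PCR against three housekeeping genes (ACTB, GAPDH, POLR2A), fitted both directions relative to DMSO. HepaRG cultures exposed 48 h to eight half-log concentrations, top 100 uM, 0.5% DMSO, serum-free induction medium.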

Read-out in assay [6]: solute carrier (SLCO1B1), SLCO1B1 (gene 10599)
The experiment in a line: LTEA_HepaRG_SLCO1B1: Life Technologies and Expression Analysis (LTEA) Assay for solute carrier (SLCO1B1) using HepaRG (AID 2283530). As to conditions: mRNA level, 48 h; actives raise or lower the signal. In outline:
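Differentiated human HepaRG cells, plated 48 h, switched to serum-free induction medium and exposed in duplicate for 48 h to 8 half-log concentrations (top 100 uM) in 0.5% DMSO. SLCO1B1 mRNA by TaqMan qRT-PCR, normalized to ACTB/GAPDH/POLR2A.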

Read-out in assay [7]: sulfotransferase 2A1 (SULT2A1), SULT2A1 (gene 6822)
The experiment in a line: LTEA_HepaRG_SULT2A1: Life Technologies and Expression Analysis (LTEA) Assay for sulfotransferase 2A1 (SULT2A1) using HepaRG (AID 2283531). As to conditions: mRNA level, 48 h; actives raise or lower the signal. In outline: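 Differentiated human HepaRG cells in serum-free induction medium were exposed for 48 h to eight half-log concentrations (top 100 uM, 0.5% DMSO). SULT2A1 mRNA was measured by qRT-PCR, normalized to ACTB, GAPDH and POLR2A, and fitted bidirectionally against DMSO.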

Read-out in assay [8]: Transforming Growth Factor (TGFA), TGFA (gene 7039)
Description: LTEA_HepaRG_TGFA: Life Technologies and Expression Analysis (LTEA) Assay for Transforming Growth Factor (TGFA) using HepaRG (AID 2283532). The conditions noted are these: mRNA level, 48 h; actives raise or lower the signal. A digest of the protocol:
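TGFA transcript quantified by qRT-PCR (Fluidigm arrays) against three housekeeping genes, after 48 hours chemical treatment of HepaRG cells. Top concentration 100 uM with half-log dilutions, 8 points, duplicates, 0.5% DMSO.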

Read-out in assay [9]: Transforming Growth Factor (TGFB1), TGFB1 (gene 7040)
Description: LTEA_HepaRG_TGFB1: Life Technologies and Expression Analysis (LTEA) Assay for Transforming Growth Factor (TGFB1) Transporter using HepaRG (AID 2283533). The conditions noted are these: mRNA level, 48 h; actives raise or lower the signal. In outline:
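Differentiated human HepaRG cells in serum-free induction medium were exposed in duplicate for 48 h to eight concentrations (top 100 uM, half-log steps, 0.5% DMSO). TGFB1 mRNA was quantified by qRT-PCR, normalized to ACTB, GAPDH, POLR2A, and fitted bidirectionally against DMSO.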

Read-out in the next assay: TIMP1, TIMP1 (gene 7076)
The experiment in a line: LTEA_HepaRG_TIMP1: Life Technologies and Expression Analysis (LTEA) Assay for TIMP1 using HepaRG (AID 2283534). As to conditions: mRNA level, 48 h; actives raise or lower the signal. A digest of the protocol: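 Differentiated human HepaRG cells in serum-free induction medium were exposed 48 h to chemicals (8 half-log concentrations, top 100 uM, 0.5% DMSO). TIMP1 mRNA was quantified by TaqMan qRT-PCR, normalized to ACTB/GAPDH/POLR2A; bidirectional fit versus DMSO.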

Read-out in assay [10]: Tumor necrosis factor receptor 1 (TNFRSF1A), TNFRSF1A (gene 7132)
The experiment in a line: LTEA_HepaRG_TNFRSF1A: Life Technologies and Expression Analysis (LTEA) Assay for Tumor necrosis factor receptor 1 (TNFRSF1A) using HepaRG (AID 2283535). As to conditions: mRNA level, 48 h; actives raise or lower the signal. In outline: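 Differentiated human HepaRG cells were exposed in duplicate for 48 h in serum-free induction medium to eight concentrations (top 100 uM, half-log steps, 0.5% DMSO). TNFRSF1A mRNA was quantified by qRT-PCR, normalized to ACTB, GAPDH and POLR2A, then fitted bidirectionally against DMSO.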

Read-out in assay [11]: Thyroid Hormone Responsive (THRSP), THRSP (gene 7069)
The experiment in a line: LTEA_HepaRG_THRSP: Life Technologies and Expression Analysis (LTEA) Assay for Thyroid Hormone Responsive (THRSP) using HepaRG (AID 2283536). The conditions noted are these: mRNA level, 48 h; actives raise or lower the signal. In outline: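 THRSP transcript quantified by Fluidigm qRT-PCR against three housekeeping genes after 48 h chemical exposure of HepaRG cells in serum-free induction medium; eight-point half-log series, top 100 uM, 0.5% DMSO vehicle, duplicate wells.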

Read-out in assay [12]: Cellular tumor antigen p53 (Homo sapiens) (UniProt P04637)
The experiment in a line: LTEA_HepaRG_TP53: Life Technologies and Expression Analysis (LTEA) Assay for Tumor Protein P53 (TP53) using HepaRG (AID 2283537). As to conditions: mRNA level, 48 h; actives raise or lower the signal. In outline: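 Differentiated HepaRG cells in serum-free induction medium exposed 48 h in duplicate to 8 half-log concentrations, top 100 uM, 0.5% DMSO. TP53 mRNA by TaqMan qRT-PCR (Fluidigm), normalized to ACTB, GAPDH, POLR2A; fitted bidirectionally versus DMSO.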

Read-out in assay [13]: UDP glucuronosyltransferase (UGT1A1), UGT1A1 (gene 54658)
The experiment in a line: LTEA_HepaRG_UGT1A1: Life Technologies and Expression Analysis (LTEA) Assay for UDP glucuronosyltransferase (UGT1A1) using HepaRG (AID 2283538). As to conditions: mRNA level, 48 h; actives raise or lower the signal. A digest of the protocol: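 mRNA induction or loss of UGT1A1, by TaqMan qRT-PCR, in duplicate HepaRG wells after 48 h exposure to half-log dilutions topping at 100 uM; DMSO (0.5%) served as baseline.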

Read-out in assay [14]: UDP glucuronosyltransferase (UGT1A6), UGT1A6 (gene 54578)
Description: LTEA_HepaRG_UGT1A6: Life Technologies and Expression Analysis (LTEA) Assay for UDP glucuronosyltransferase (UGT1A6) using HepaRG (AID 2283539). The conditions noted are these: mRNA level, 48 h; actives raise or lower the signal. In outline: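 Human HepaRG cells were dosed for 48 h in serum-free induction medium with 0.5% DMSO vehicle, eight-point half-log series from 100 uM, in duplicate. UGT1A6 mRNA was measured by qRT-PCR, normalized to ACTB, GAPDH, POLR2A, and fitted bidirectionally against DMSO.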

Read-out in assay [15]: X-box binding protein 1 (XBP1), XBP1 (gene 7494)
The experiment in a line: LTEA_HepaRG_XBP1: Life Technologies and Expression Analysis (LTEA) Assay for X-box binding protein 1 (XBP1) using HepaRG (AID 2283540). The conditions noted are these: mRNA level, 48 h; actives raise or lower the signal. In outline:
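Differentiated human HepaRG cells in serum-free induction medium were exposed in duplicate for 48 h to eight half-log concentrations up to 100 uM in 0.5% DMSO. XBP1 mRNA was quantified by qRT-PCR, normalised to ACTB, GAPDH and POLR2A, with bidirectional fitting against DMSO.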

A short description of assay [16]: LTEA_HepaRG_LDH_cytotoxicity: Cytotoxicity Assessment in the Life Technologies and Expression Analysis (LTEA) Assay (AID 2283563; active = hit-call score of the fitted dose curve at least 0.9, where 1 is the maximum). In outline: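 Differentiated human HepaRG cells, plated 48 h beforehand, were switched to serum-free induction medium and exposed for 48 h to eight half-log concentrations (top 100 uM) in 0.5% DMSO. LDH was measured in spent medium; activity was fitted relative to DMSO vehicle.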

Read-out in assay [17]: succinate dehydrogenase complex iron sulfur subunit B (SDHB), SDHB (gene 6390)
The experiment in a line: LTEA_HepaRG_SDHB: Life Technologies and Expression Analysis (LTEA) Assay for succinate dehydrogenase complex iron sulfur subunit B (SDHB) using HepaRG (AID 2283528). The conditions noted are these: mRNA level, 48 h; actives raise or lower the signal. A digest of the protocol: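 HepaRG cells (~100,000/well, plated 48 h) exposed in duplicate for 48 h in serum-free induction medium to 8-point half-log series from 100 uM in 0.5% DMSO; mRNA by qRT-PCR normalised to ACTB, GAPDH, POLR2A; bidirectional fit versus DMSO.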

A short description of assay [18]: TOX21_p53_BLA_p2_viability: Viability Assessment in the Tox21 HCT-116 p53 Agonism Beta-lactamase Assay, Phase 2 (AID 2283591; active = hit-call score of the fitted dose curve at least 0.9, where 1 is the maximum;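 also: compound exposure lasted 16 h at 37 °C; actives lower the ATP signal meaning cytotoxicity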). A digest of the protocol:
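Cytotoxicity readout: CellTiter-Glo ATP luminescence, 30 min at room temperature, after the beta-lactamase read. Cells were HCT116 exposed 16 h at 37C to compounds pin-transferred at 217-fold dilution from DMSO stocks.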

Assay [19] is described as follows: ATG_XTT_Cytotoxicity: Cytotoxicity Assessment in the Attagene TRANS-FACTORIAL HepG2 Assay (AID 2283584; active = hit-call score of the fitted dose curve at least 0.9, where 1 is the maximum). A digest of the protocol: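 HepG2 human liver cells, transiently transfected with multiple GAL4-UAS reporter units, were dosed and read at 24 h by XTT as cell number. Loss of signal was fitted relative to DMSO negative control baseline.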

Chain of Signal transducer and activator of transcription 3 (Homo sapiens) (P40763 whole entry, looked up): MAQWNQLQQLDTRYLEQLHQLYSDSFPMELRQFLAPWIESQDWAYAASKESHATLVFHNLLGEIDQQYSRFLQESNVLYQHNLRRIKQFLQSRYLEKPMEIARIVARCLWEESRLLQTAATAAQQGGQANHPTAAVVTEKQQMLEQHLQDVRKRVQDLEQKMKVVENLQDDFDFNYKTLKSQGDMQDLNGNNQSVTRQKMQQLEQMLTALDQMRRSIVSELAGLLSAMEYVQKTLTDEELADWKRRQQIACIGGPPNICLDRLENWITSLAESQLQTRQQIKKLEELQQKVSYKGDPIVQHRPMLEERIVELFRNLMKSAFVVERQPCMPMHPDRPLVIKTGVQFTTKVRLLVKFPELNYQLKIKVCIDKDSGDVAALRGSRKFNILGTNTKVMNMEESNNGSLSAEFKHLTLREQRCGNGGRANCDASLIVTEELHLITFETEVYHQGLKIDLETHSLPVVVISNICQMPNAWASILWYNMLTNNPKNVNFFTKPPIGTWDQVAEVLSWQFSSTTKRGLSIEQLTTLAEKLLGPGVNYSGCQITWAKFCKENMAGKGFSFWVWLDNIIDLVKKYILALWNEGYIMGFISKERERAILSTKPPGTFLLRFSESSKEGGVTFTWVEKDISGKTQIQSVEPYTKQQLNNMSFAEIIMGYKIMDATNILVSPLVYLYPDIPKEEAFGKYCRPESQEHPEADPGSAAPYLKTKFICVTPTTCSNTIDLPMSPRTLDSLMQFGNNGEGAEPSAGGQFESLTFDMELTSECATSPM
Chain of Cellular tumor antigen p53 (Homo sapiens) (P04637 whole entry, looked up): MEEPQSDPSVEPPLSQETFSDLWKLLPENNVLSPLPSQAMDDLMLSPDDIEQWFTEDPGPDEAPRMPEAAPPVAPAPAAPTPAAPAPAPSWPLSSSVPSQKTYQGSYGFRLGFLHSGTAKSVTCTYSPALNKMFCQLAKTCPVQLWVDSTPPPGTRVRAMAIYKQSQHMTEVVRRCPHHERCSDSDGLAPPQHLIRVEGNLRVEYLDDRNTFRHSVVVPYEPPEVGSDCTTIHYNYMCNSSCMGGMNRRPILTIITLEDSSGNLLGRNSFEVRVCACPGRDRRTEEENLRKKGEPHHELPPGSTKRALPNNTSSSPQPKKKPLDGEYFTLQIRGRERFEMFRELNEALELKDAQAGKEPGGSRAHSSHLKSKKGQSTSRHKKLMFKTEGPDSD
Chain of Nuclear factor erythroid 2-related factor 2 (Homo sapiens) (Q16236 whole entry, looked up): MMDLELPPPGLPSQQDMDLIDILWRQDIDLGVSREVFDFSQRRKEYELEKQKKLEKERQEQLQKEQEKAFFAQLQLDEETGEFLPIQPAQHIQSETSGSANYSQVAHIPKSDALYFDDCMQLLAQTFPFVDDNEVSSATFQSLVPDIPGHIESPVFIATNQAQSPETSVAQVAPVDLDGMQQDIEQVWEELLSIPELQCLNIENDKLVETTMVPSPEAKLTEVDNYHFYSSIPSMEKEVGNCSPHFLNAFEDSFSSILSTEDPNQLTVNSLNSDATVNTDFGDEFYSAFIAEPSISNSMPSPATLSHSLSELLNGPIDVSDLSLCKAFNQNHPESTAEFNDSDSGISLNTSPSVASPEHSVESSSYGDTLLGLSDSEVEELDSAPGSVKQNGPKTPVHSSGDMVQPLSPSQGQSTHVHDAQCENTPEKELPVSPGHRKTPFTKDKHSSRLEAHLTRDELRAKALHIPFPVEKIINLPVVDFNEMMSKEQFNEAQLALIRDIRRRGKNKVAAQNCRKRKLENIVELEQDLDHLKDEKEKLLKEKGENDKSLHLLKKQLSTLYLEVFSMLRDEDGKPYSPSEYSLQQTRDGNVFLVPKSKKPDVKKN

For the compound `CCOc1cccc(C2(N3CCN(c4ccccc4)CC3)CCC(C)CC2)c1` (stereo unspecified), the compound was classed as inactive in assay [1], in [2], in assay [3], in [4], in [5] and in assay [6]. The outcome was “inactive” in assay [7]; “inactive” in assay [8]; “inactive” in [9]; “inactive” with TIMP1, TIMP1 (gene 7076); “inactive” in assay [10]; “inactive” in assay [11]. Further, the compound was called inactive in assay [12], in assay [14], in [15] and in assay [16]. For the same compound, the AC50 in assay [13] is 43.5 µM (active).

`Brc1ccc(Oc2ccccc2)cc1`: the compound was classed as inactive in assay [1], in assay [2], in assay [3], in assay [4], in [17] and in assay [5]. Besides, the outcome is “inactive” in [6]; “inactive” in assay [7]; “inactive” in [8]; “inactive” in assay [9]; “inactive” with TIMP1, TIMP1 (gene 7076); “inactive” in assay [10]. In addition, the compound was called inactive in assay [11], in [12], in [13], in assay [14], in assay [15] and in [16]. Besides, the compound was called inactive in assay [18].

Consider `CC(C)N(Cc1ccccc1)C(=O)C(C)(C)C`, for which the compound was classed as inactive in [1], in assay [2], in assay [3], in assay [4], in assay [17] and in assay [5]. The outcome in assay [6] was “inactive”; in assay [7], “inactive”; in [8], “inactive”; in the assay with TIMP1, TIMP1 (gene 7076), “inactive”; in assay [10], “inactive”; in assay [11] it was “inactive”. The compound was classed as inactive in [12], in [14] and in assay [16]. For the same compound, the AC50 in [13] was 6.96 µM (active).

For the compound `Oc1ccc2ccc3cccc4ccc1c2c34`, the result in assay [1], in assay [2], in assay [3], in assay [4], in assay [17] and in [5] was inactive. Further, the outcome in [6] was “inactive”; in [7], “inactive”; in assay [8], “inactive”; with TIMP1, TIMP1 (gene 7076), “inactive”; in [10], “inactive”; in assay [11], “inactive”. The result in [12], in [13], in [14], in assay [15], in assay [16] and in assay [19] was inactive. For the same compound, the call in [18] was inactive.

Values taken from PubChem BioAssay (EPA / NIEHS).
